Shown are actives, neighbours in structure and some others; about 2.4% of the full set was active somewhere.
TMEM16A inh – TMEM16A chloride channel inhibitors, primary screen, cell-based, HTS | normalized B-score (activity score, 25-100; higher = stronger inhibition) at 10 µM | 310,000 tested, 1.2% active | HEK293 TMEM16A/YFP iodide influx fluorescence, ionomycin | AID 588511, 2011;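 active = ratio plate-corrected score three or more library SD toward inhibition, starting fluorescence score within five deviations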;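 also: score derived from kinetic fluorescence span divided by baseline fluorescence per well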
Target sequence (Q8BHY3 whole entry, looked up): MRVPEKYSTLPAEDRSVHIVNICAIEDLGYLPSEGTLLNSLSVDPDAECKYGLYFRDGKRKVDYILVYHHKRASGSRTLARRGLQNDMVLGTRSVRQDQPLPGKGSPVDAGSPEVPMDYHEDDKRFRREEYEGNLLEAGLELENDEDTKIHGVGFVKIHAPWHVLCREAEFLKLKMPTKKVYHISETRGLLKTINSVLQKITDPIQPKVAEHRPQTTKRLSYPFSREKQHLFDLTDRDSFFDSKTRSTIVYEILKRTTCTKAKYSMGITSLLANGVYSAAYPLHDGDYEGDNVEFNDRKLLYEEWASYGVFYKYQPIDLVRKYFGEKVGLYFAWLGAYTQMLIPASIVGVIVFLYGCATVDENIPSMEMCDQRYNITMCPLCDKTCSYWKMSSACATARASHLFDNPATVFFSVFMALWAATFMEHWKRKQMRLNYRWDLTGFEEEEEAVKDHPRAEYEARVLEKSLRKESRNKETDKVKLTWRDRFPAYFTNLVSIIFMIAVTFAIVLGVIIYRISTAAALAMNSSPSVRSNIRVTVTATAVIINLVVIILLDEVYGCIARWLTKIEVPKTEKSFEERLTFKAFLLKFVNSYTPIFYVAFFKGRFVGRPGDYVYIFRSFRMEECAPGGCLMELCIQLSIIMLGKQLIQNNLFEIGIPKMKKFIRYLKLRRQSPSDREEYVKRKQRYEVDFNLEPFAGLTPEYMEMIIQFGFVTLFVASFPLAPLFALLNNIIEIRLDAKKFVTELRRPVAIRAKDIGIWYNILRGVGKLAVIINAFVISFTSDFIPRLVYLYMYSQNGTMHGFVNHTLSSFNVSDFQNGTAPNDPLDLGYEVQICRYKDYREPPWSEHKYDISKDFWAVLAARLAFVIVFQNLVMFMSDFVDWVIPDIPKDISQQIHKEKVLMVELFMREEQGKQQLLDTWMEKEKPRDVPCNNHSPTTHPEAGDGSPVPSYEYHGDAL
RTF Ca sens act – cardiac RTF calcium sensitivity activators, primary screen, biochemical, IANBD-TnC fluorescence, EC20 calcium; AID 493008, 2010; activation, % at 7.2 µM; 340,000 tested, 0.24% active; IANBD-labeled TnC RTF fluorescence at EC20 calcium; 0% EC20 calcium, 100% full calcium;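 active = activation above the mean over all tested compounds plus 3 SD, cut at about 30% in these data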;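 also: rise in fluorescence read as greater calcium sensitivity of cardiac thin filaments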
TMEM16A act – TMEM16A chloride channel activators or potentiators, primary screen, cell-based, HTS | 340,000 tested, 0.3% active | Anoctamin-1 (Mus musculus), Q8BHY3 | B-score at 10 µM | HEK293 TMEM16A/YFP-H148Q/I152L, iodide quench fluorescence; hits give low values;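 active = fluorescence-ratio B-score plate-corrected deviation score at least 3 library SD below zero, with starting fluorescence score within 5 deviations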;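 also: channel opened by trigger with iodide after compound preincubation; score built on the fluorescence ratio of max minus min over baseline; more negative score means more quench and so TMEM16A activation or potentiation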
Cardiac RTF inh – cardiac RTF calcium sensitivity inhibitors, primary screen, biochemical, IANBD-TnC fluorescence, EC70 calcium; IANBD-labeled cardiac RTF, Ca2+ fluorescence; 340,000 tested, 0.12% active; inhibition, % at 7.15 µM; AID 493244, 2011; Troponin I, cardiac muscle (Homo sapiens) + Troponin T, cardiac muscle (Homo sapiens) + …;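 active = inhibition above the mean inhibition of all tested compounds plus 3 SD, cut at about 17% in these data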;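 also: assay run at fixed EC70 calcium of 1.6 mM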
CRFBP-R2 block – antagonists of CRF-BP/CRF-R2 complex, primary screen, cell-based, HEK293, calcium dye fluorescence, uHTS; CRF-induced calcium fluorescence; inhibition, % at 11.8 µM; 350,000 tested, 0.59% active;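 active = inhibition of the ligand-induced calcium signal above about 50% at the single tested concentration, limit read from the data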
CRFR2-BP ag – agonists of CRF-BP/CRF-R2 complex, primary screen, cell-based, HEK293, calcium dye fluorescence, uHTS; CRF-binding protein / CRF receptor 2 complex (human); calcium dye fluorescence (FLIPR); percent of saturating CRF peptide response; activation, % at 13.2 µM; 350,000 tested, 0.46% active;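 active = activation of at least 50%, plus an integration ratio under a set limit after plate pattern correction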;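 also: plate controls were neutral control wells without compound for no effect and CRF at EC100 for full effect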
Numbers without * were called inactive; i = inactive; · = no result shown.

SMILES	TMEM16A inh	RTF Ca sens act	TMEM16A act	Cardiac RTF inh	CRFBP-R2 block	CRFR2-BP ag
Nc1nc(F)nc2c1ncn2[C@@H]1O[C@H](CO)[C@@H](O)[C@@H]1O	i	-2	i	14	50*	-1
CCCC(=O)NC(C)c1nc2ccccc2[nH]1 (stereo not drawn)	i	1	i	-4	58*	-2
Cc1ccc(NC(=O)c2ccccc2NS(=O)(=O)c2ccc(Cl)s2)cc1	i	2	i	-2	80*	65*
CCc1c(C(=O)NC(C)C2CCCO2)csc1C (stereo not drawn)	i	-6	i	-3	-5	0
Cc1ccc(NC(=O)c2ccc3c(c2)OCCO3)cc1C	i	12	i	-4	1	0
Cc1cc(/C(N)=N/OC(=O)Nc2ccc(Cl)cc2)no1	i	·	i	·	6	0
O=C(CN1N=C(c2ccc(Cl)cc2)CCC1=O)NCCN1CCc2ccccc2C1	i	4	i	-9	-11	-1
CC(OC(=O)/C(C#N)=C/c1ccc(N(C)C)cc1)C(=O)N(C)c1ccccc1 (stereo not drawn)	i	30*	i	-32	·	·
C=CCn1c(SCC(=O)NC(=O)Cc2ccccc2)nnc1-c1ccccc1F	·	-6	i	-4	2	1
CCCn1c(CC)nc([N+](=O)[O-])c1Sc1ccc(C)cc1	i	-1	i	0	-15	4
COc1ccc(CCNC(=S)c2ccccc2)cc1OC	i	1	i	-7	7	0
COc1cccc(NC(=O)CCN2CCOCC2)c1	i	-1	i	-11	19	0
CCOc1ccccc1N1Cc2ccccc2C1	i	5	-5.5*	-19	2	1
O=C(N/N=C/c1cn(-c2ccccc2)nc1-c1cc2ccccc2o1)c1ccncc1	25*	1	i	5	-29	1
C#CCOCCOCCOCCNc1nc(N2CCN(C(=O)CCCCCCCCCCNC(=O)[C@H]([C@@H](C)CC)n3cc(CCCCCN)nn3)CC2)nc(N2CCN(C(=O)CCCCCCCCCCNC(=O)[C@H](CO)n3cc(CCCCCN)nn3)CC2)n1	25*	-2	-17*	-8	-42	77*
Cc1c(O)cc2c(c1O)C(=O)CC(c1ccccc1)O2 (stereo not drawn)	100*	-6	-6.5*	-1	-38	105*
CCCCCCCCCCOC(=O)Cn1c(COc2cccc(C)c2)[n+](C)c2ccccc21	100*	-1	i	-3	-2	4
CC(=O)OCCNc1cc(N2CCN(C)CC2)c2noc3c2c1C(=O)c1ccccc1-3	·	3	i	-8	44	-2
CCc1ccc(/C=C2\SC(=S)N(CCCC(=O)Nc3ccccn3)C2=O)cc1	i	37*	i	1	-34	24
COc1ccccc1OCC(=O)NCC1CCCN(C(=O)c2cccc(C)c2)C1 (stereo not drawn)	·	·	·	·	11	-2
Cc1ccc(C2=C(O)c3ccccc3C(=O)C2=O)cc1	i	-1	i	-8	-12	-1
C=CCC1=C/C(=C\c2c(N)n3nc(CC(=O)N4CCCC4)sc3nc2=O)C=C(OC)C1=O	i	3	i	-6	-106	71*
COc1cc2c(cc1OC)C(=O)N1[C@H]3c4ccccc4OC[C@@H]3[C@H](c3ccccc3)[C@]1(C)C(=O)N2	i	8	i	-9	15	0
Cc1ccc(OCCn2cc(C#N)c3ccccc32)cc1	100*	-12	i	-9	10	0
CC1CCN(C(=O)c2[nH]cnc2C(=O)N[C@@H](C)C(=O)OC(C)(C)C)CC1	i	-8	i	-13	54*	26
SMILES	TMEM16A inh	RTF Ca sens act	TMEM16A act	Cardiac RTF inh	CRFBP-R2 block	CRFR2-BP ag
COCCCNc1nc(-c2ccc(Cl)cc2)nc2ccccc12	25*	-5	i	2	-11	0
CCN1CCN(C(=O)c2ccc3nc(-c4ccccc4)c(-c4ccccc4)nc3c2)CC1	i	2	i	-4	-12	0
Cc1cc(Nc2ccc(Cl)cc2)nc(NCc2ccccc2)n1	i	-3	i	13	-89	2
Cc1ccc(S(=O)(=O)N2C[C@]3(O)C[C@@H]4C(=O)N(c5ccccc5)C(=O)[C@@H]4C[C@]3(OC(=O)NCC3CCCCC3)C2)cc1	·	·	·	·	1	2
COc1ccccc1C(CCN(Cc1ccccc1)C(C)=O)c1ccco1 (stereo not drawn)	i	1	-9.1*	-6	20	-3
Cc1ccccc1CNC(=O)CCNS(=O)(=O)c1ccc(OC(F)(F)F)cc1	·	-1	i	-7	-18	2
O=C(Nc1nnc(S(=O)(=O)Nc2ccccc2)s1)c1ccccc1Cl	i	0	i	0	76*	0
CCCN(CCC)S(=O)(=O)c1ccc(C(=O)Nc2nnc(-c3cccc(OC)c3)o2)cc1	25*	8	i	-3	-86	100*
O=C(COc1ccc(Cl)cc1Cl)OCC(=O)N1CCCc2ccccc21	i	-2	i	-3	-23	2
COc1ccc(CNC(=O)c2sc(=S)n(-c3ccc(OC)cc3)c2N)cc1	i	-2	i	3	66*	-1
COc1ccc(C(CNC(=O)c2ccc(N3CCCC3=O)cc2)N(C)C)cc1 (stereo not drawn)	25*	10	i	9	-7	0
CCC(C(=O)OCC(=O)Nc1cccc(C(C)=O)c1)c1ccccc1 (stereo not drawn)	i	-2	i	7	20	-2
Cc1ccc(S(=O)(=O)N2CCN(C(=O)Cn3nc(C(=O)O)c4ccccc4c3=O)CC2)cc1	i	·	·	·	8	-1
CCNC(=S)NNC(=O)c1cc(-c2cccnc2)nc2ccccc12	i	1	i	-6	-1	0
Cc1ccccc1CC1(CO)CCCN(C(=O)CCCN2CCCCC2=O)C1 (stereo not drawn)	i	-4	i	-3	-18	-1
O=C(O)c1ccccc1C(=O)Nc1ccc(Oc2cccc3ccccc23)cc1	·	7	i	-1	21	126*
CN(C(=O)COC(=O)CCc1nc2ccccc2c(=O)[nH]1)C1CCS(=O)(=O)C1 (stereo not drawn)	i	5	i	2	53*	1
CC(C)=CC1C(C(=O)Nc2ccc(S(=O)(=O)N3CCOCC3)cc2)C1(C)C (stereo not drawn)	i	14	-4.9*	-3	17	2
COc1ccc(NC(=O)Cc2c(SC)c3ccccc3n2Cc2ccccc2)cc1	i	9	i	1	60*	-2
O=C(Nc1cc(C(F)(F)F)ccc1Cl)C(Sc1cccc[n+]1[O-])c1ccccc1 (stereo not drawn)	i	-5	i	-2	-262	160*
